Bioassay records as filed in PubChem BioAssay.
This is a sample that favours compounds with a hit; in the whole collection about 2.2% have one here.
aSyn UTR inh: MLPCN primary screen, SNCA 5' untranslated region. AID 1813. inhibition, % (tested at 7.5 µM). actives 0.82% (n = 300,000). alpha-synuclein 5'UTR reporter, inhibitor activity; in the data active = inhibition above about 60%;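 also: H4 neuroglioblastoma cells stably carrying SNCA 5'UTR luciferase fusion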
KLF5 inhibitor: inhibitors of KLF5 expression; DLD-1 KLF5 promoter-luciferase reporter, luminescence; inhibition, % at 5 µM; actives 0.23% (n = 290,000); AID 1700;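 active = inhibition above a per-plate limit of that plate's mean compound inhibition plus 3 SD, cut at about 60% in these data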;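 also: higher means less KLF5 promoter-driven luciferase light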
Ba/F3 V617F tox: loss of viability in JAK2V617F-driven Ba/F3 cells; Ba/F3 EpoR-JAK2V617F viability, ATP luminescence; inhibition, % at 5.6 µM; actives 1.1% (n = 220,000); AID 1446;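 active = inhibition above the campaign mean plus 3 SD over all tested compounds, cut at about 24% in these data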;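 also: cytokine-independent growth of Ba/F3 cells driven by EpoR plus mutant JAK2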
BaF3 parental: parental Ba/F3 viability inhibition as JAK2V617F counter-screen; CellTiter-Glo ATP luminescence; inhibition, % at 5.6 µM; actives 1.1% (n = 220,000);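 active = inhibition above a per-campaign cutoff, the mean inhibition of all tested compounds plus 3 SD, cut at about 27% in these data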
IEC-6 tox-1: IEC-6 cytotoxicity, counter-screen for KLF5 inhibitors; luminescence viability; actives 0.78% (n = 290,000); inhibition, % at 5 µM
APP transl inh: APP translation inhibition. inhibition, % at 2 µM. SH-SY5Y APP 5'UTR-luciferase reporter, luminescence. actives 0.82% (n = 190,000);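 active = inhibition above a set limit, derived from the sample mean plus 3 SD, cut at about 45% in these data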
KLF5 confirm: confirmation of KLF5 inhibitors; shares compounds with KLF5 inhibitor; DLD-1 KLF5 promoter firefly luciferase reporter, luminescence; inhibition, % at 4 µM; actives 79% (n = 610); AID 1834;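 active = inhibition above a set limit taken from the earlier primary screen, cut at about 63% in these data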
IEC-6 tox-2: rat IEC-6 cytotoxicity, KLF5 inhibitor counter-screen; shares compounds with KLF5 inhibitor; IEC-6 rat intestinal cells, viability luminescence; inhibition, % at 4 µM; actives 56% (n = 610); AID 1905; in the data active = inhibition above about 23%;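 also: cells exposed to compounds for 48 hours before viability read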
IEC-6 tox confirm: IEC-6 cytotoxicity, confirmation assay; shares compounds with IEC-6 tox-1; inhibition, % at 5 µM; AID 1907; IEC-6 rat intestinal epithelial viability, luminescence; actives 63% (n = 1,900)
Of the large screens only hits and unclear results are named; the others gave an inactive call (follow-up assays come after a bar, where shown). Rule as the data show it, unless noted: active = inhibition above about 22%; inactive = the rest.

COc1ccc2nc(SCC(=O)NC3CCCC3)c(C)cc2c1	KLF5 inhibitor 71, IEC-6 tox-1 45 (no result: Ba/F3 V617F tox, BaF3 parental, APP transl inh) | KLF5 confirm 85 | IEC-6 tox-2 inactive | IEC-6 tox confirm 27
O=C(c1ccc2ncsc2c1)N1CCN(c2ccccc2Cl)CC1	none
CC1(C)CC(=O)C=C(Nc2ccc([N+](=O)[O-])cc2)C1	none (no result: Ba/F3 V617F tox, BaF3 parental, APP transl inh)
COC(=O)c1c(NC(=O)c2ccccc2)sc2c1CC(C)(C)NC2(C)C	none
O=S(=O)(Nc1cc(Sc2ncn[nH]2)c(O)c2ccccc12)c1ccccc1	KLF5 inhibitor 68, Ba/F3 V617F tox 95, BaF3 parental 99, IEC-6 tox-1 85, APP transl inh 76 (no result: aSyn UTR inh) | KLF5 confirm inactive | IEC-6 tox-2 inactive | IEC-6 tox confirm inactive
O=C(Cc1ccc(N2CCNC2=O)cc1)N1CCCC(Nc2ccc(F)c(F)c2)C1 (centres undefined)	KLF5 inhibitor 67, IEC-6 tox-1 48 (no result: Ba/F3 V617F tox, BaF3 parental, APP transl inh) | KLF5 confirm 69 | IEC-6 tox-2 62 | IEC-6 tox confirm 35
COc1ccc2nc(NC(=O)Nc3cccc4ccccc34)sc2c1	none
CCOc1ccccc1C1CC(=O)Nc2cc3c(cc21)OCO3 (centres undefined)	aSyn UTR inh 66, KLF5 inhibitor 74, Ba/F3 V617F tox 79, BaF3 parental 75, IEC-6 tox-1 83, APP transl inh 90 | KLF5 confirm 91 | IEC-6 tox-2 65 | IEC-6 tox confirm 57
CN1/C(=C/c2cccc[n+]2CCO)Sc2ccccc21	none (no result: Ba/F3 V617F tox, BaF3 parental, APP transl inh)
CCOC(=O)C1(CCOC)CCN(C(=O)c2ccc(CSC)o2)CC1	none (no result: Ba/F3 V617F tox, BaF3 parental, APP transl inh)
COCCCN1C(=O)c2ccc(C(=O)NCCc3ccccc3)cc2C1=O	none (no result: Ba/F3 V617F tox, BaF3 parental, APP transl inh)
O=C(Sc1cccc2cccnc12)c1ccccc1Br	KLF5 inhibitor 62, IEC-6 tox-1 102 (no result: Ba/F3 V617F tox, BaF3 parental, APP transl inh) | KLF5 confirm inactive | IEC-6 tox-2 100 | IEC-6 tox confirm 99
COc1ccc(S(=O)(=O)NCC2CCCN(Cc3ccc(O)cc3)C2)cc1 (centres undefined)	none (no result: Ba/F3 V617F tox, BaF3 parental, APP transl inh)
CCCC(C(=O)NC(C)(C)C)N(CC1CCCO1)C(=O)CNS(=O)(=O)c1ccc(F)cc1 (centres undefined)	none (no result: Ba/F3 V617F tox, BaF3 parental, APP transl inh)
O=C(CN1C(=O)NC2(CCCc3ccccc32)C1=O)N1CCCCC1 (centres undefined)	none (no result: KLF5 inhibitor, Ba/F3 V617F tox, BaF3 parental, IEC-6 tox-1, APP transl inh)
O=C(N/N=C/c1cccc(Oc2ccccc2)c1)c1ccccc1F	KLF5 inhibitor 64, IEC-6 tox-1 28 (no result: Ba/F3 V617F tox, BaF3 parental, APP transl inh) | KLF5 confirm 66 | IEC-6 tox-2 inactive | IEC-6 tox confirm inactive
COc1ccc(NC(=O)/C(Cl)=C(/Cl)S(=O)Cc2ccccc2)cn1 (centres undefined)	aSyn UTR inh 121, KLF5 inhibitor 96, Ba/F3 V617F tox 99, BaF3 parental 102, IEC-6 tox-1 100 (no result: APP transl inh) | KLF5 confirm 107 | IEC-6 tox-2 73 | IEC-6 tox confirm 90
COc1ccc(OC)c(Nc2cc(C)nc3ccccc23)c1	none
CCOc1ccc(/C(C)=N\NC(=O)Cc2ccccc2)cc1	none (no result: Ba/F3 V617F tox, BaF3 parental, APP transl inh)
Cc1ccc(Nc2nc(-c3c(C)nc4ncccn34)cs2)cc1	aSyn UTR inh 84, KLF5 inhibitor 73, Ba/F3 V617F tox 76, BaF3 parental 78, IEC-6 tox-1 90, APP transl inh 95 | KLF5 confirm 79 | IEC-6 tox-2 73 | IEC-6 tox confirm 59
Cn1nnnc1SCCNC(=O)C1CCC(=O)N(Cc2ccc(Cl)cc2)C1 (centres undefined)	none (no result: Ba/F3 V617F tox, BaF3 parental, APP transl inh)
Cc1ccc(Cn2c(/C=C/c3ccco3)nc3ccccc32)cc1	none
COc1ccc(C)cc1Nc1c2c(nc3ccccc13)CCC2	aSyn UTR inh 68, KLF5 inhibitor 62, IEC-6 tox-1 88 (no result: Ba/F3 V617F tox, BaF3 parental, APP transl inh) | KLF5 confirm 87 | IEC-6 tox-2 70 | IEC-6 tox confirm 55
Cc1cccc(N2CCN(C(=O)c3cccc(N4CCCC4=O)c3)C(C)C2)c1 (centres undefined)	KLF5 inhibitor 64, IEC-6 tox-1 63 (no result: Ba/F3 V617F tox, BaF3 parental, APP transl inh) | KLF5 confirm 69 | IEC-6 tox-2 36 | IEC-6 tox confirm 40
